Hits are enriched below; roughly 4.2% of the tested compounds scored in any of these assays.
Mtb bLac sens: beta-lactam sensitization of Mtb H37Rv; M. tuberculosis H37Rv growth with meropenem, percent inhibition; inhibition, % at 25 µM; 330,000 tested, 0.27% active; AID 434955; call rule not given here;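 note: growth measured after seven days incubation then overnight dye step; 0% = bacteria only wells and 100% = bacteria with antibiotic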
CCHF vOTU inh: blocks the CCHF virus ovarian tumor domain protease. CCHFV vOTU protease, Pep-AMC fluorescence. inhibition, % at 11.5 µM. 370,000 tested, 0.55% active. AID 651958; in the data active = inhibition above about 30%; note: 0% = vehicle wells with enzyme and 100% = no enzyme wells
GDH-TPI counter-1: inhibits GDH-TPI coupling enzymes, artifact for Mtb FBA screen | 360,000 tested, 1.2% active | GDH-TPI coupled enzyme counterscreen, NADH absorbance | inhibition, % at 4.8 µM; in the data active = inhibition above about 30%;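 note: 0% = DMSO wells and 100% = wells lacking the enzyme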
RecA splice inh: blocks M. tuberculosis RecA intein splicing | cell-free RecA intein splicing, fluorescence | inhibition, % (no concentration beside the values) | 290,000 tested, 0.75% active | AID 2221; in the data active = inhibition above about 30%;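 note: 0% = vehicle wells and 100% = reference inhibitor control wells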
Target sequence (P9WHJ3 whole entry, looked up, canonical isoform): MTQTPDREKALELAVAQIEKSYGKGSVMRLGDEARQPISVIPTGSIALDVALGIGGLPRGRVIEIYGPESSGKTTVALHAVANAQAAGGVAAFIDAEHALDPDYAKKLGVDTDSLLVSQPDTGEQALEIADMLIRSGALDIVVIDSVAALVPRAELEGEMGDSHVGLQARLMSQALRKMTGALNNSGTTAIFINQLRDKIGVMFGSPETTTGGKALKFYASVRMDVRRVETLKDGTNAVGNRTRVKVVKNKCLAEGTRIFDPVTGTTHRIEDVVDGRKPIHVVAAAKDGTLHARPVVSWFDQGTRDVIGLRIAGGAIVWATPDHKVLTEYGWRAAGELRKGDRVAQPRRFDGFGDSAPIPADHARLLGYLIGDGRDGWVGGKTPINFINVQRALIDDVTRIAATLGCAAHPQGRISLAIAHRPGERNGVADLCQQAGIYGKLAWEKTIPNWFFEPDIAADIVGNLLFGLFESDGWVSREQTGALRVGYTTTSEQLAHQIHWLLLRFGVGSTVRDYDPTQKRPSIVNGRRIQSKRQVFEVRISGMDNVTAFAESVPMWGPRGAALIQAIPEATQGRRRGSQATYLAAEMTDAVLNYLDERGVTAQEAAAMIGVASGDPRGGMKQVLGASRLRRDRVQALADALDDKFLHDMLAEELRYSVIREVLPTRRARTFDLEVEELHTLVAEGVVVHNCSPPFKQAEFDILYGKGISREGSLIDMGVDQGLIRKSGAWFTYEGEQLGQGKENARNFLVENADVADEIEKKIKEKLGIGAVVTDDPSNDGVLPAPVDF
FBA Mtb inh: inhibitors of M. tuberculosis fructose-bisphosphate aldolase; P9WQA3; purified M. tuberculosis FBA, fluorescence read-out; inhibition, % at 1 µM; 360,000 tested, 2.3% active;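 note: 0% = vehicle and 100% = reference inhibitor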
Mtb FBA confirm: Mtb FBA inhibition, confirmed | inhibition, % at 1 µM | purified M. tuberculosis FBA, fluorescence read-out | 5,600 tested, 78% active | shares compounds with FBA Mtb inh | AID 651616;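 note: 0% = vehicle wells and 100% = reference inhibitor wells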
GDH-TPI counter-2: GDH-TPI inhibition counter-screen for FBA inhibitors; shares compounds with FBA Mtb inh; GDH-TPI coupled enzyme counterscreen, fluorescence; inhibition, % at 1 µM; 5,600 tested, 81% active; AID 652141; in the data active = inhibition above about 10%
GDH-TPI DR: counter-screen for M. tuberculosis FBA inhibitors: GDH-TPI dose response. IC50, µM. 170 tested, 79% active. AID 652145. GDH-TPI coupled enzyme assay, fluorescence, artifact counterscreen. shares compounds with FBA Mtb inh; call rule not given here
Starred values were filed as active, the others as inactive; . = no result shown; + = active, no number. Cut-off read from the data, not from the text of the source, unless noted: active = inhibition above about 27%; inactive = the rest.

SMILES | Mtb bLac sens | CCHF vOTU inh | GDH-TPI counter-1 | RecA splice inh | FBA Mtb inh | Mtb FBA confirm | GDH-TPI counter-2 | others
COc1ccc2oc3ccccc3c(=O)c2c1 | -2 | -120 | 10 | -16 | 101* | + | +
CCN(CC)CC(=O)Nc1cc(N(C)C)nc2ccccc12 | -10 | -6 | 38* | 0 | 36* | 30* | 26*
COc1ccc(CC(=O)N2CCN(c3ccc(C4=NNC(=O)CC4C)cc3)CC2)cc1 (stereo not given) | -4 | -6 | 22 | -4 | 32* | 162* | 132*
O=C(c1ccco1)N1CCN(C(=O)c2cc(-c3ccccc3)nc3ccccc23)CC1 | -3 | -8 | 5 | 1 | -1 | . | .
CC(C)c1ccc(C(=O)Nc2ccc(CN3CCOCC3)cc2)cc1 | 1 | 11 | 4 | 2 | 69* | 196* | 191*
COc1ccc(C(=O)c2c[nH]c(C(=O)NCCCn3ccnc3)c2)cc1 | -4 | -9 | 1 | 2 | 2 | . | .
O=C(O)CCCNC(=O)/C(=C\C=C\c1ccccc1)NC(=O)c1ccccc1Cl | -2 | -2 | 20 | 2 | -1 | . | .
Cc1ccc(C(=O)CC(c2cccs2)S(=O)(=O)c2ccc(C)cc2)cc1 (stereo not given) | 7 | -6 | 2 | -4 | 102* | 61* | 29*
CC(=O)NCCNC(=O)C1Cc2c(-c3ccc4c(c3)OCO4)ccnc2O1 (stereo not given) | . | 18 | -9 | . | 65* | 19 | -3 | GDH-TPI DR=2.9*
Cc1ccccc1-c1coc2cc(O)ccc2c1=O | -4 | -34 | 20 | -3 | 48* | 97* | 81*
CC(C)(O)C1Cc2cc(/C=C/C(=O)O)c(O)cc2O1 (stereo not given) | . | -16 | 15 | -5 | 8 | . | .
CCOC(=O)[C@]12CCCC3=C1N(CCC3)C(=O)[C@@H](CC(=O)NCc1ccc(OC)c(OC)c1)C2 | . | 0 | . | . | . | . | .
OC[C@H]1CC[C@@H]2O[C@H](CCc3ccc(-c4ccc(F)cc4)cc3)[C@H](n3cc(C4CC4)nn3)C[C@@H]2O1 | . | 14 | . | . | . | . | .
COc1ccc(-c2cc(=Nc3ccc(C)cc3)c3ccccc3o2)cc1 | . | -15 | 21 | 4 | 29* | 108* | 77*
O=C(NCCCn1ccnc1)/C(=C/c1ccc(Cl)cc1)NC(=O)c1ccccc1 | 0 | -11 | -5 | -4 | 1 | . | .
O=C(Nc1ccc2c(c1)OCCO2)c1cccs1 | 0 | -3 | 13 | 3 | 38* | 12 | 10 | GDH-TPI DR=>10
COc1ccc(/C=N/NC(=O)c2nc(Cl)c(Cl)c(N)c2Cl)cc1COc1ccc(F)cc1F | 30 | 2 | 24 | -1 | 29* | 4 | -2
COc1ccc(CCNc2oc(-c3ccccc3OC)nc2C#N)cc1OC | 3 | -43 | 9 | -4 | 86* | 96* | 70*
COC(=O)[C@]12C[C@H](CC(=O)N3CCN(C(=O)c4ccco4)CC3)C(=O)N(Cc3cccc4ccccc34)C1=C[C@H](C(C)(C)C)O[C@@H]2C | . | 13 | . | . | . | . | .
CCN(CC)CCn1c2ccccc2c2cnc(N)c(C#N)c21 | 12 | -25 | 5 | 0 | 29* | + | 180*
COc1ccccc1C#Cc1cnc2c(c1)C(=O)N([C@H](C)CO)C[C@H](C)[C@@H](CN(C)S(=O)(=O)c1cn(C)cn1)O2 | . | -9 | 12 | . | 3 | . | .
CCOc1ccc(OCCNC(=O)c2ccc3c(c2)nnn3CC)cc1 | -2 | -3 | 3 | . | 2 | . | .
CC(=O)c1cc2c(ccc3ccccc32)oc1=O | 25 | -68 | 11 | -204 | 50* | 73* | 60*
CN=C(Nc1cccnc1)c1ccccc1 | -2 | -14 | -3 | 0 | -1 | . | .
COc1ccc(Cc2noc(CN3CCCN(Cc4ccc(F)cc4)CC3)n2)cc1OC | -5 | 3 | -3 | -1 | 59* | 58* | 40*
SMILES | Mtb bLac sens | CCHF vOTU inh | GDH-TPI counter-1 | RecA splice inh | FBA Mtb inh | Mtb FBA confirm | GDH-TPI counter-2 | others
Cc1cccn2c(=O)c3cc(C(=O)NCc4ccc(F)cc4)c(=N)n(CCCN4CCOCC4)c3nc12 | . | -59 | 9 | . | 80* | 81* | 82*
COC(=O)c1c(S(N)(=O)=O)c2ccccc2n1C | 1 | -10 | -3 | 5 | 33* | + | +
O=C(CCN1C(=O)c2cccc3cccc(c23)C1=O)NCc1cccnc1 | -6 | -26 | 20 | -4 | 35* | 2 | -4
COc1ccc(-c2ccc(CCC(=O)O)n2CC2CCCO2)cc1 (stereo not given) | -8 | -43 | 11 | -17 | 33* | + | 144*
CCN(CC)C(=O)c1cccc2c1C(=O)c1ccccc1-2 | -1 | -2 | -1 | . | 1 | . | .
COc1ccc(S[C@]2(C(=O)N3CCOCC3)CC(=O)N(S(=O)(=O)c3ccc(F)cc3)[C@@H]2c2ccc(OC)cc2)cc1 | . | 8 | . | . | . | . | .
NC(=O)Cn1c(=O)n(Cc2ccccc2)c(=O)c2cccnc21 | 4 | 8 | -1 | -1 | -1 | . | .
O=C(Oc1ccc(N(C(=O)c2ccncc2)S(=O)(=O)c2cccs2)cc1)c1ccncc1 | -2 | -4 | -3 | 10 | -4 | . | .
Cc1cc(F)ccc1C(=O)N1CCC(Oc2cccnc2)CC1 | . | -8 | . | . | . | . | .
COC(=O)[C@H](C(C)C)N(Cc1cn(Cc2ccccc2)nn1)S(=O)(=O)c1ccccc1Br | . | 4 | . | . | . | . | .
Cc1cc(=O)n2c(ccc3ccccc32)c1C#N | -9 | -3 | -7 | -8 | -2 | . | .
Cc1nn(-c2ccccc2)c(C)c1/C=N/NC(=O)c1[nH][nH]c(=O)c1C | . | 2 | . | . | . | . | .
Nc1nc(N)c2cc(Sc3cccc(C(F)(F)F)c3)ccc2n1 | . | -5 | 7 | . | 52* | + | 177*
CCC(=O)Nc1cccc(C2=NN(c3ccccc3)C(c3ccc(OC)cc3)C2)c1 (stereo not given) | 4 | -7 | 14 | -5 | 77* | 104* | 69*
Cn1c(-c2ccc(N)cc2)nc2ccccc21 | -7 | -4 | -4 | . | 88* | + | +
CC(=O)Nc1cccc(-c2ccnc3c2CC(C(=O)Nc2ccc4c(c2)OCO4)O3)c1 (stereo not given) | . | 5 | 4 | . | -4 | . | .
O=C(CCC(=O)Nc1ccc(F)cc1)N/N=C/c1ccc(O)cc1O | 1 | -6 | 26 | -3 | 5 | . | .
COC(=O)C1CN(C2CCCC2)CCS(=O)(=O)N1Cc1cn(Cc2ccc(OC)cc2)nn1 (stereo not given) | . | -5 | . | . | . | . | .
COc1cc(C2N(C)C(=O)c3ccccc3N2C)ccc1O (stereo not given) | -4 | -136 | 0 | -4 | 76* | -5 | -7
CN[C@H]1C[C@H]2c3cc(-c4ccccc4C)ccc3CCN2C[C@H]1[C@H](C)O | . | 12 | . | . | . | . | .
Cc1ccc(/C=C/C2=NN(C)C(=O)CC2)cc1 | 0 | 19 | 16 | 9 | 3 | . | .
O=[N+]([O-])c1ccc(-c2ccc(C=Nc3cccc4ccccc34)o2)cc1 | -7 | -21 | 33* | 4 | 71* | 12 | -4 | GDH-TPI DR=>10
